# Source: the supplement of paper PMC12532568
# Structures can show the parent of a compound that is named as a salt.
# Tested on: Danio rerio larvae Tg(actc1b:ZsGreen-LC3), 3 dpf
# Assay: LC3 puncta relative area vs vehicle, with NH4Cl (autophagic flux) (log2 fold change); higher = more autophagy
# Conditions: 10 µM; treatment time 16 h; NH4Cl: + 100 mM, 4 h
# Procedure: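 Transgenic Tg(actc1b:ZsGreen-map1lc3) zebrafish larvae (2 dpf) were treated for 16 h with Tocris library compounds at 10 µM (n = 12 larvae per compound). Skeletal-muscle LC3 puncta area relative to body area was measured by high-content confocal imaging before and after 4 h of 100 mM NH4Cl (autophagic flux), normalised to vehicle (DMSO), and reported as log2 fold change.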
row,Compound,LC3 puncta (log2)
1,CC(C(=O)OC1CC2CCC(C1)N2C)c1ccc(Br)cc1 (configuration not stated) [PG-9 maleate],0.169
2,CCCN(CCC)C1CCc2ccc(O)cc2C1 (configuration not stated) [7-Hydroxy-DPAT hydrobromide],0.179
3,c1ccc2c(c1)OCC(C1=NCCN1)O2 (configuration not stated) [Idazoxan hydrochloride],0.662
4,O=C(O)Cc1cccnc1C(=O)O [Homoquinolinic acid],0.499
5,O=c1[nH]oc2c1CCNC2 [THIP hydrochloride],0.742
6,COc1ccc(CNC(=O)/C=C/c2ccc3[nH]cc(CCN(C)C)c3c2)cc1,0.115
7,c1ccc(CCCN2CCN(CCOC(c3ccccc3)c3ccccc3)CC2)cc1,0.346
8,CN1C(=O)CCS(=O)(=O)C1c1ccc(Cl)cc1 (configuration not stated) [Chlormezanone],0.287
9,Cc1onc(O)c1CC(N)C(=O)O (racemic),0.2
10,O=C(CCCN1CCC2(CC1)C(=O)N(Cc1cccc(F)c1)CN2c1ccccc1)c1ccc(F)cc1 [3'-Fluorobenzylspiperone maleate],1.38
11,COc1ccc(C(=O)N2CCCC2=O)cc1 [Aniracetam],0.0699
12,CC(C)[C@@]1(NC(=O)[C@@H]2C[C@@H]3c4cccc5[nH]cc(c45)C[C@H]3N(C)C2)O[C@@]2(O)[C@@H]3CCCN3C(=O)[C@H](Cc3ccccc3)N2C1=O [Dihydroergocristine mesylate],0.198
13,c1ccc2nc(N3CCNCC3)ccc2c1 [Quipazine dimaleate],0.278
14,"c1ccc(CC(c2ccccc2)N2CCCCC2)cc1 (configuration not stated) [(?)-1-(1,2-Diphenylethyl)piperidine maleate]",0.216
15,"Cc1cc(C)cc(C(=O)OC2C[C@H]3CC[C@@H](C2)N3C)c1 (some centres not stated) [Tropanyl-3,5-dimethylbenzoate]",0.418
16,CCCN(CCC)[C@@H]1CCc2c(OC)cccc2[C@@H]1C [(+)-UH 232 maleate],0.738
17,N=C(N)NN [Aminoguanidine hydrochloride],0.662
18,OC1CCCCC1N1CCC(c2ccccc2)CC1 (configuration not stated) [(?)-Vesamicol hydrochloride],0.751
19,N[C@@]1(C(=O)O)CC[C@@H](C(=O)O)C1,0.292
20,CC(=O)NCCc1c[nH]c2ccccc12 [N-Acetyltryptamine],0.0329
21,CO[C@]12C[C@@H](COC(=O)c3cncc(Br)c3)CN(C)[C@@H]1Cc1cn(C)c3cccc2c13 [Nicergoline],0.397
22,C=CCN1CC[C@]23c4c5ccc(O)c4O[C@H]2C(=O)CC[C@@]3(O)[C@H]1C5 [Naloxone hydrochloride],0.232
23,CCC(Oc1ccc(Cl)cc1)C(=O)OC1C[C@H]2CC[C@@H](C1)N2C (some centres not stated) [SM-21 maleate],0.294
24,C=CCN1C[C@H](C)N([C@H](c2ccc(C(=O)N(CC)CC)cc2)c2cccc(OC)c2)C[C@H]1C,0.846
25,Oc1ccc2c3c1O[C@H]1c4c(c5ccccc5n4Cc4ccccc4)C[C@@]4(O)C(C2)N(CC2CC2)CC[C@]314 [N-Benzylnaltrindole hydrochloride],0.945
26,c1ccc2sc(C3(N4CCCCC4)CCCCC3)cc2c1 [BTCP maleate],0.575
27,O=C(O)/C=C/CO [trans-4-Hydroxycrotonic acid],0.0547
